Out of some 5,500 compounds screened, about 2,000 (36%) were called active. Roughly 18% stayed inconclusive and do not appear here. The list shows a part of the results. Values without a mark were called inactive. Rule as the data show it: active = normalized growth mostly below about 0.91 (no sharp cut-off); inconclusive = no clear call, values can overlap the other calls; inactive = mostly above about 0.92.
Assay: chemical genetic growth profiling, strain panel (AID 1159580);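 also: tested at 20 µM; growth read once vehicle control cultures reached saturation at 30 °C; 1 = growth at the plate median or of vehicle wells; lower values mean less growth of the strain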
Details: growth OD
[1] = S. cerevisiae deletion strains, locus YAL013W, strain DEP1, active compounds read low
[2] = S. cerevisiae deletion strains, locus YBR229C, strain ROT2, active compounds read low
[3] = S. cerevisiae deletion strains, locus YCL061C, strain MRC1, active compounds read low
[4] = S. cerevisiae deletion strains, locus YDL101C, strain DUN1, active compounds read low
[5] = S. cerevisiae deletion strains, locus YDL134C, strain PPH21, active compounds read low
[6] = S. cerevisiae deletion strains, locus YDR150W, strain NUM1, active compounds read low
[7] = S. cerevisiae deletion strains, locus YEL061C, strain CIN8, active compounds read low
[8] = S. cerevisiae deletion strains, locus YGR078C, strain PAC10, active compounds read low
[9] = S. cerevisiae deletion strains, locus YHR030C, strain SLT2, active compounds read low
[10] = S. cerevisiae deletion strains, locus YHR087W, strain rtc3, active compounds read low
[11] = S. cerevisiae deletion strains, locus YJR075W, strain HOC1, active compounds read low
[12] = S. cerevisiae deletion strains, locus YLR039C, strain RIC1, active compounds read low
[13] = S. cerevisiae deletion strains, locus YLR058C, strain SHM2 (second series), active compounds read low
[14] = S. cerevisiae deletion strains, locus YLR085C, strain ARP6, active compounds read low
[15] = S. cerevisiae deletion strains, locus YLR262C, strain YPT6, active compounds read low
[16] = S. cerevisiae deletion strains, locus YML094W, strain GIM5, active compounds read low
[17] = S. cerevisiae deletion strains, locus YMR219W, strain ESC1, active compounds read low
[18] = S. cerevisiae deletion strains, locus YMR263W, strain SAP30, active compounds read low
[19] = S. cerevisiae deletion strains, locus YNL153C, strain GIM3, active compounds read low
[20] = S. cerevisiae deletion strains, locus YNL298W, strain CLA4 (second series), active compounds read low
[21] = S. cerevisiae deletion strains, locus YNL322C, strain KRE1, active compounds read low
[22] = S. cerevisiae deletion strains, locus YNR030W, strain Alg12, active compounds read low
[23] = S. cerevisiae deletion strains, locus YOL006C, strain TOP1, active compounds read low
[24] = S. cerevisiae deletion strains, locus YPL055C, strain LGE1, active compounds read low
[25] = S. cerevisiae deletion strains, locus YPL241C, strain CIN2, active compounds read low
[26] = S. cerevisiae deletion strains, locus YPR135W, strain CTF4, active compounds read low
[27] = S. cerevisiae deletion strains, locus YJR043C, strain POL32, active compounds read low
[28] = S. cerevisiae deletion strains, locus YMR307W, strain GAS1, active compounds read low

With `CC(C)(C)OC(=O)C(C)(C)S(=O)(=O)c1ccc(Cl)cc1` the normalized growth [1] was 1.01, the normalized growth [2] was 0.983 and the normalized growth [3] was 0.979. The normalized growth [4] was 0.977, the normalized growth [5] was 0.995 and the normalized growth [6] was 0.992. For the same compound, the normalized growth [7] was 1, the normalized growth [8] was 0.992 and the normalized growth [9] was 0.955. For the same compound, the normalized growth [10] was 1.01, the normalized growth [11] was 0.973 and the normalized growth (S. cerevisiae deletion strains, locus YKL190W, strain CNB1, active compounds read low) was 0.994. It also gave a normalized growth [12] of 0.958, a normalized growth [13] of 1.01 and a normalized growth [14] of 1.05. It also gave a normalized growth [15] of 0.927, a normalized growth [16] of 0.987 and a normalized growth [17] of 0.995. The normalized growth [18] was 0.992, the normalized growth [19] was 0.98 and the normalized growth [20] was 1.02. It also gave a normalized growth [21] of 0.984, a normalized growth [22] of 0.983 and a normalized growth [23] of 1.01. For the same compound, the normalized growth [24] was 1.02, the normalized growth [25] was 1.01 and the normalized growth [26] was 1.04. For the same compound, the normalized growth (S. cerevisiae strains, strain wild type, active compounds read low) was 1.
In the case of `O=[N+]([O-])c1ccc(S(=O)(=O)c2ccccc2)nc1S(=O)(=O)c1ccccc1`, the normalized growth (S. cerevisiae deletion strains, locus YAR019C, strain CDC15, active compounds read low) is reported as 0.882 (active), the normalized growth (S. cerevisiae deletion strains, locus YBL105C, strain PKC1, active compounds read low) is reported as 0.914 and the normalized growth (S. cerevisiae deletion strains, locus YBR135W, strain CKS1, active compounds read low) is reported as 0.903. For the same compound, the normalized growth (S. cerevisiae deletion strains, locus YBR136W, strain MEC1, active compounds read low) was 0.93, the normalized growth (S. cerevisiae deletion strains, locus YBR160W, strain CDC28, active compounds read low) was 0.915 and the normalized growth (S. cerevisiae deletion strains, locus YDL017W, strain CDC7, active compounds read low) was 0.942. The normalized growth (S. cerevisiae deletion strains, locus YDL028C, strain MPS1, active compounds read low) was 0.972, the normalized growth [4] was 0.922 and the normalized growth (S. cerevisiae deletion strains, locus YDL108W, strain KIN28, active compounds read low) was 0.94. The normalized growth (S. cerevisiae deletion strains, locus YDL132W, strain cdc53, active compounds read low) was 0.931, the normalized growth (S. cerevisiae deletion strains, locus YDL214C, strain PRR2, active compounds read low) was 0.393 (active) and the normalized growth (S. cerevisiae deletion strains, locus YDR052C, strain DBF4, active compounds read low) was 0.942. The normalized growth (S. cerevisiae deletion strains, locus YDR054C, strain cdc34, active compounds read low) was 0.904, the normalized growth (S. cerevisiae deletion strains, locus YDR226W, strain ADK1, active compounds read low) was 0.904 and the normalized growth (S. cerevisiae deletion strains, locus YDR477W, strain SNF1, active compounds read low) was 0.473 (active). The normalized growth (S. cerevisiae deletion strains, locus YER123W, strain YCK3, active compounds read low) was 0.223 (active), the normalized growth (S. cerevisiae deletion strains, locus YER133W, strain GLC7, active compounds read low) was 0.361 (active) and the normalized growth (S. cerevisiae deletion strains, locus YFL009W, strain cdc4, active compounds read low) was 0.918. The normalized growth (S. cerevisiae deletion strains, locus YFL029C, strain CAK1, active compounds read low) was 0.885, the normalized growth (S. cerevisiae deletion strains, locus YFR003C, strain YPI1, active compounds read low) was 0.974 and the normalized growth (S. cerevisiae deletion strains, locus YFR019W, strain FAB1, active compounds read low) was 0.62 (active). For the same compound, the normalized growth (S. cerevisiae deletion strains, locus YFR028C, strain CDC14, active compounds read low) was 0.893, the normalized growth (S. cerevisiae deletion strains, locus YGR040W, strain KSS1, active compounds read low) was 0.443 (active) and the normalized growth (S. cerevisiae deletion strains, locus YGR052W, strain FMP48, active compounds read low) was 0.353 (active). For the same compound, the normalized growth (S. cerevisiae deletion strains, locus YGR092W, strain DBF2, active compounds read low) was 0.785, the normalized growth [9] was 0.334 (active) and the normalized growth (S. cerevisiae deletion strains, locus YHR079C, strain IRE1, active compounds read low) was 0.88. For the same compound, the normalized growth (S. cerevisiae deletion strains, locus YHR082C, strain KSP1, active compounds read low) was 0.364 (active), the normalized growth (S. cerevisiae deletion strains, locus YHR205W, strain SCH9, active compounds read low) was 0.47 (active) and the normalized growth (S. cerevisiae deletion strains, locus YIL147C, strain SLN1, active compounds read low) was 0.974. The normalized growth (S. cerevisiae deletion strains, locus YJL095W, strain BCK1, active compounds read low) was 0.401 (active), the normalized growth (S. cerevisiae deletion strains, locus YJR016C, strain ILV3, active compounds read low) was 0.936 and the normalized growth (S. cerevisiae deletion strains, locus YJR066W, strain TOR1 (second series), active compounds read low) was 0.438 (active). For the same compound, the normalized growth (S. cerevisiae deletion strains, locus YJR066W, strain TOR1, active compounds read low) was 0.299 (active), the normalized growth (S. cerevisiae deletion strains, locus YKL048C, strain ELM1, active compounds read low) was 0.948 and the normalized growth (S. cerevisiae deletion strains, locus YKL101W, strain HSL1, active compounds read low) was 0.777. The normalized growth (S. cerevisiae deletion strains, locus YKL193C, strain SDS22, active compounds read low) was 0.871 (active), the normalized growth (S. cerevisiae deletion strains, locus YKL203C, strain TOR2, active compounds read low) was 0.555 (active) and the normalized growth (S. cerevisiae deletion strains, locus YLR113W, strain HOG1, active compounds read low) was 0.184 (active). The normalized growth (S. cerevisiae deletion strains, locus YLR133W, strain CKI1, active compounds read low) was 0.691 (active), the normalized growth (S. cerevisiae deletion strains, locus YLR403W, strain SFP1, active compounds read low) was 0.748 and the normalized growth (S. cerevisiae deletion strains, locus YML070W, strain DAK1, active compounds read low) was 0.433 (active). The normalized growth (S. cerevisiae deletion strains, locus YMR001C, strain CDC5, active compounds read low) was 0.896, the normalized growth (S. cerevisiae deletion strains, locus YMR205C, strain PFK2 (second series), active compounds read low) was 0.785 and the normalized growth (S. cerevisiae deletion strains, locus YMR277W, strain FCP1, active compounds read low) was 0.87 (active). For the same compound, the normalized growth (S. cerevisiae deletion strains, locus YNL006W, strain LST8, active compounds read low) was 0.99, the normalized growth (S. cerevisiae deletion strains, locus YNL020C, strain ARK1, active compounds read low) was 0.874 and the normalized growth (S. cerevisiae deletion strains, locus YNL161W, strain CBK1, active compounds read low) was 0.919. The normalized growth (S. cerevisiae deletion strains, locus YNL183C, strain NPR1, active compounds read low) was 0.178 (active), the normalized growth (S. cerevisiae deletion strains, locus YNL207W, strain RIO2, active compounds read low) was 0.916 and the normalized growth (S. cerevisiae deletion strains, locus YNL222W, strain SSU72, active compounds read low) was 0.915. The normalized growth (S. cerevisiae deletion strains, locus YOL078W, strain AVO1, active compounds read low) was 0.879 (active), the normalized growth (S. cerevisiae deletion strains, locus YOL136C, strain PFK27, active compounds read low) was 0.533 (active) and the normalized growth (S. cerevisiae deletion strains, locus YOR061W, strain CKA2, active compounds read low) was 0.879. For the same compound, the normalized growth (S. cerevisiae deletion strains, locus YOR119C, strain RIO1, active compounds read low) was 0.442 (active), the normalized growth (S. cerevisiae deletion strains, locus YOR231W, strain MKK1, active compounds read low) was 0.809 and the normalized growth (S. cerevisiae deletion strains, locus YOR329C, strain SCD5, active compounds read low) was 0.973. The normalized growth (S. cerevisiae deletion strains, locus YPL153C, strain RAD53, active compounds read low) was 0.729, the normalized growth (S. cerevisiae deletion strains, locus YPL204W, strain HRR25, active compounds read low) was 0.706 and the normalized growth (S. cerevisiae deletion strains, locus YPL209C, strain IPL1, active compounds read low) was 0.913. For the same compound, the normalized growth (S. cerevisiae deletion strains, locus YPL256C, strain CLN2, active compounds read low) was 0.293 (active), the normalized growth (S. cerevisiae deletion strains, locus YPR025C, strain CCL1, active compounds read low) was 0.911 and the normalized growth (S. cerevisiae deletion strains, locus YPR106W, strain ISR1, active compounds read low) was 0.921. For the same compound, the normalized growth (S. cerevisiae deletion strains, locus YPR111W, strain DBF20, active compounds read low) was 0.909, the normalized growth (S. cerevisiae deletion strains, strain NNK1, active compounds read low) was 0.938 and the normalized growth (S. cerevisiae deletion strains, strain TSCII, active compounds read low) was 0.872 (active).
For `O=[N+]([O-])c1cc(Cl)ccc1S(=O)(=O)c1ccccc1`, the normalized growth [1] was 0.987, the normalized growth [2] was 0.996 and the normalized growth [3] was 0.994. For the same compound, the normalized growth [4] was 0.98, the normalized growth [5] was 0.999 and the normalized growth [6] was 0.97. It also gave a normalized growth [7] of 0.969, a normalized growth [8] of 0.993 and a normalized growth (S. cerevisiae deletion strains, locus YGR229C, strain SMI1, active compounds read low) of 0.98. For the same compound, the normalized growth [9] was 0.836, the normalized growth [10] was 1.02 and the normalized growth [27] was 0.978. For the same compound, the normalized growth [11] was 0.995, the normalized growth [12] was 0.634 (active) and the normalized growth [13] was 0.996. The normalized growth [14] was 0.796, the normalized growth [15] was 0.705 (active) and the normalized growth [16] was 0.933. The normalized growth [17] was 0.998, the normalized growth [18] was 0.996 and the normalized growth [28] was 0.829. The normalized growth [19] was 0.985, the normalized growth [20] was 0.955 and the normalized growth [21] was 0.987. It also gave a normalized growth [22] of 0.974, a normalized growth [24] of 0.996 and a normalized growth [25] of 0.958. For the same compound, the normalized growth [26] was 0.803.
`Cc1c(S(=O)(=O)c2ccc(Cl)cc2)cnc2cc(C(C)(C)C)nn12` showed a normalized growth [1] of 1.01, a normalized growth [2] of 1.02 and a normalized growth [4] of 1. The normalized growth [5] was 1.03, the normalized growth [6] was 0.987 and the normalized growth [7] was 1.01. For the same compound, the normalized growth [8] was 1.01, the normalized growth [9] was 1.07 and the normalized growth [10] was 1.01. It also gave a normalized growth [27] of 1.01, a normalized growth [11] of 1.01 and a normalized growth [12] of 1.03. The normalized growth [13] was 1.01, the normalized growth [14] was 1.02 and the normalized growth [15] was 1.03. It also gave a normalized growth [16] of 1.01, a normalized growth [17] of 1.01 and a normalized growth [18] of 0.982. The normalized growth [28] was 0.945, the normalized growth (S. cerevisiae deletion strains, locus YNL128W, strain TEP1, active compounds read low) was 1.01 and the normalized growth [19] was 1. The normalized growth [20] was 1.05, the normalized growth [21] was 1.01 and the normalized growth [22] was 1.05. It also gave a normalized growth [23] of 1.06, a normalized growth [24] of 1.01 and a normalized growth [25] of 0.996. The normalized growth [26] was 1.06.

From PubChem BioAssay AID1159580 (chemical genetic matrix, 2015)
